Screening data deposited in PubChem BioAssay by several laboratories.
Compounds with a hit are over-represented: about 4.5% of the library has one in this group of screens.
Jurkat NFkB inh: lowers PMA/ionomycin-induced NF-kB signal in Jurkat cells | PMA/ionomycin-induced NF-kB luciferase reporter, luminescence | inhibition, % at 4 µM | 330,000 tested, 0.53% active; in the data active = inhibition above about 50%
697 NFkB inh: inhibitors of the PMA/ionomycin-induced NF-kB reporter in 697 B cells; 330,000 tested, 0.33% active; 697 B-cell NF-kB luciferase reporter, 16 h; AID 435022; inhibition, % at 4 µM; in the data active = inhibition above about 35%
aSyn UTR inh: 5' untranslated region of α-synuclein, MLPCN primary screen; alpha-synuclein 5'UTR reporter, inhibitor activity; inhibition, % (tested at 7.5 µM); 300,000 tested, 0.82% active; in the data active = inhibition above about 60%; inconclusive = no clear call, values can overlap the other calls;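 also: H4 neuroglioblastoma cells stably carrying SNCA 5'UTR luciferase fusion; 0% = DMSO wells and 100% = positive control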
Mdm2-MdmX inh: inhibitors of human Mdm2/MdmX interaction. inhibition, % at 8 µM. AID 485346. SaOS-2 split-luciferase Mdm2/MdmX complementation, luminescence. 330,000 tested, 3% active. O15151+Q00987;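 active = inhibition of at least 50% at 8 µM in the primary screen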
Target sequence (O15151 whole entry, looked up): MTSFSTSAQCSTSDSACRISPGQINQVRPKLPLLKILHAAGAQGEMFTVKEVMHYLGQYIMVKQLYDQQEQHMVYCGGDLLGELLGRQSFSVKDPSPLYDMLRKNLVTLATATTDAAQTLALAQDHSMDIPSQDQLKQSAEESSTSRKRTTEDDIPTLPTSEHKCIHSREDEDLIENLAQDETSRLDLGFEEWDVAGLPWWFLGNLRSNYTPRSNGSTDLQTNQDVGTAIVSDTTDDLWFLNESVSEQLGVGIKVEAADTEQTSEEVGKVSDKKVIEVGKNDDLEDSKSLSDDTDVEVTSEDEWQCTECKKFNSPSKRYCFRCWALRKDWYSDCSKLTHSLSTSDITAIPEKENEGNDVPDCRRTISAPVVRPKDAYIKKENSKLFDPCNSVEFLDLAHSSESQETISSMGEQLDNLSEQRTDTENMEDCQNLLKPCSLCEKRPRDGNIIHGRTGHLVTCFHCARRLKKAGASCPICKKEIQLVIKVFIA
Target sequence (Q00987 whole entry, looked up): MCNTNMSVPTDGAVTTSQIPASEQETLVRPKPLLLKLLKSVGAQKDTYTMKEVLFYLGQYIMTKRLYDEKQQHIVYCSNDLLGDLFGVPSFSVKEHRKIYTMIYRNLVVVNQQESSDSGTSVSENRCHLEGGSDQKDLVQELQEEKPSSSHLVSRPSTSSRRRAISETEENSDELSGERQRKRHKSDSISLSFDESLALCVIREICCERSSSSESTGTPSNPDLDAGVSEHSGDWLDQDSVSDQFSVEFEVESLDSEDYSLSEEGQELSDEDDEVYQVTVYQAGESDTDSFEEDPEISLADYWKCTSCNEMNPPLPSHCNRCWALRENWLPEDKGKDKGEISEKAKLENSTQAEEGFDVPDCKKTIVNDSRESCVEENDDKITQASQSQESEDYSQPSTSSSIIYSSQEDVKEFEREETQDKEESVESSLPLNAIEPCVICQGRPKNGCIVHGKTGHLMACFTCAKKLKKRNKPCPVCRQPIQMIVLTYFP
CSC inhib: blocks cancer stem cells | cancer stem cell-like cells viability, luminescence | inhibition, % at 7.5 µM | 300,000 tested, 1.1% active | AID 2717; in the data active = inhibition above about 75%; inconclusive = no clear call, values can overlap the other calls; tested in HMLE shEcad cells
Gli-Sufu antag: Gli-Sufu pathway antagonism. inhibition, % at 5 µM. Sufu-KO-LIGHT fibroblasts, Gli luciferase reporter luminescence. 340,000 tested, 0.74% active;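 active = inhibition above about 55%, limit read from the data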;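 also: 0% = DMSO-treated cells and 100% = wells with medium but no cells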
Mdm2-MdmX conf: human Mdm2/MdmX binding inhibition, confirmed; shares compounds with Mdm2-MdmX inh; luminescent assay; inhibition, % at 8 µM; 10,000 tested, 55% active; in the data active = inhibition above about 40%
FLuc counter: inhibits full-length luciferase, flagging false Mdm2/MdmX hits. 6,200 tested, 77% active. shares compounds with Mdm2-MdmX inh. AID 504607. SaOS-2 full-length luciferase counterscreen, luminescence. inhibition, % at 8 µM;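 active = mean inhibition at 8 µM reaching about 37%, which flags the compound as non-specific, limit read from the data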;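 also: p53-null SaOS-2 cells with luciferase driven by a doxycycline-inducible promoter; compound on cells about two nights before reading with doxycycline added after day one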
Starred values were filed as active, the others as inactive; ? = inconclusive; / = no result given.

SMILES	Jurkat NFkB inh	697 NFkB inh	aSyn UTR inh	Mdm2-MdmX inh	CSC inhib	Gli-Sufu antag	Mdm2-MdmX conf	FLuc counter
c1ccc(Cn2c(CNc3nc4ccccc4n3CCN3CCCCC3)nc3ccccc32)cc1	-11.0	-45.1	-12.4	56.7*	16.9	13.8	14.8	/
O=C(c1ccc(Cl)cc1)N1CCCCC(Sc2nnc(-c3ccc4c(c3)OCO4)o2)C1=O (centres undefined)	42.2	26.2	92.0*	83.9*	8.4	35.6	82.3*	49.6*
CC(=O)Nc1cccc(C(=O)/C=C/c2ccc(Br)cc2)c1	4.5	5.0	-75.5	96.6*	126.7*	-21.8	73.8*	53.0*
CCOc1ccc(C(=O)NC(=S)Nc2ncccc2C)cc1[N+](=O)[O-]	-3.2	10.9	-45.1	77.6*	-7.9	-5.9	7.8	/
Cc1ccc(C(c2cc(Cl)c3cccnc3c2O)N2CCN(C)CC2)cc1 (centres undefined)	33.1	-44.3	66.3*	68.8*	115.2*	-18.7	57.1*	32.5
CCOC(=O)c1c(NC(=O)C[n+]2ccccc2)sc2c1CCCC2	0.3	-8.0	4.3	13.6	-4.6	7.1	/	/
CC1CCCN(S(=O)(=O)c2ccc(NC(=O)[C@@H]3CCCN3C(=O)c3cccs3)cc2)C1 (some centres undefined)	8.2	-3.6	/	1.1	/	2.7	/	/
C=CC[C@@H](CC(=O)N(CCO)Cc1ccccc1)C(=O)N[C@H](COC(=O)[C@@H](CC=C)Cc1ccc(F)cc1)Cc1c[nH]c2ccccc12	-10.5	-1.4	/	88.3*	22.3	-6.4	5.8	/
COc1ccc(OC)c(NC(=O)CCC(=O)Oc2ccc(C)cc2)c1	23.7	-0.2	-0.4	20.2	-18.5	-1.8	/	/
O=c1c2ccccc2nc(/C=C/c2cc(Br)ccc2O)n1CCCO	-5.5	19.3	-23.8	89.5*	52.1	13.1	74.5*	26.6
O=C(CNC1=NCCC1)c1ccc(Cl)cc1	14.1	-5.8	17.7	22.5	-1.6	1.8	/	/
Cc1ccc(C)c(N(C(=O)c2ccco2)C(C(=O)NC2CCCC2)c2ccco2)c1 (centres undefined)	-27.6	0.7	-8.7	-5.5	-6.0	-6.5	/	/
N/C(=N\OC(=O)Cc1ccccc1)c1cccnc1	-16.5	-6.3	-22.9	5.4	19.4	-8.1	/	/
Cc1ccc(NC(=S)N(Cc2ccco2)C2CCN(C(C)C)CC2)cc1	-5.4	-7.2	-35.6	1.4	-5.7	19.5	/	/
O=[N+]([O-])c1c(Nc2ccccn2)cc(Cl)c2nonc12	10.3	14.2	6.1	100.3*	96.1*	3.9	100.1*	0.8
CCOc1cc2c3c(c1)C(C)=CC(C)(C)N3C(=O)C2=O	15.9	-1.1	-73.6	67.6*	16.6	5.2	39.2	84.8*
Oc1ccc2ccccc2c1-c1sc(Nc2ccccc2)n[n+]1-c1ccc(F)cc1	2.2	-32.9	-31.5	-27.4	5.6	3.5	/	/
Cc1ccc(S(=O)(=O)N2CCN(C(=O)CN3CCN(c4ccc(O)cc4)CC3)CC2)cc1	/	/	/	/	/	13.2	/	/
O=C(COC(=O)C1CCCC1)Nc1ncc(Cl)cc1Cl	0.8	-4.3	-2.8	-0.3	-9.6	-3.9	/	/
C=CCc1c(C)nc2c(-c3ccccc3)cnn2c1N1CCOCC1	/	/	-175.0	/	0.4	-96.9	/	/
CC(=O)O[C@@H](C[C@@H](C)C1=C2C[C@H](O)C3[C@@]4(C)CCC(=O)C(C)(C)C4CC[C@]3(C)[C@@]2(C)CC1)[C@H]1OC1(C)C (some centres undefined)	/	/	/	/	/	2.3	/	/
O=C(O)c1cc(NC(=O)c2ccccc2[N+](=O)[O-])ccc1O	11.0	17.4	1.5	-2.9	-9.0	3.5	/	/
Cn1nnnc1Sc1ncnc2scc(-c3ccc(C#N)cc3)c12	-9.1	-245.9	/	87.2*	43.8	35.7	78.6*	59.6*
Cc1ccc(S(=O)(=O)Nc2ccnc(-c3cccnc3)n2)cc1	13.9	12.7	-2.8	-12.2	0.2	1.1	/	/
CC[C@@]1(C(=O)OC)N[C@H](CN(C)C(=O)Nc2ccc(Cl)cc2)[C@@H]2C(=O)N(Cc3ccccc3)C(=O)[C@@H]21	4.8	15.0	/	64.2*	/	-1.3	56.7*	51.4*
SMILES	Jurkat NFkB inh	697 NFkB inh	aSyn UTR inh	Mdm2-MdmX inh	CSC inhib	Gli-Sufu antag	Mdm2-MdmX conf	FLuc counter
CCN1CCCC1CNC(=O)c1cc2c(-c3ccc(Cl)cc3)nn(C)c2s1 (centres undefined)	-21.3	-5.9	3.2	65.0*	59.6	11.3	10.9	/
CCN1/C(=C\C=C(C(C)=O)C(C)=O)Sc2ccccc21	0.2	8.0	-16.7	3.6	-0.9	11.9	/	/
COc1ccc(CNC(=O)c2nc(S(=O)(=O)Cc3ccccc3)ncc2Cl)cc1	2.0	-55.3	?	76.6*	-7.9	5.6	93.5*	1.5
COCCN(Cc1nc2ccccc2c(=O)[nH]1)C(=O)COc1ccccc1-c1ccccc1	-5.7	-1.3	/	53.2*	/	3.0	43.2*	85.6*
COc1ccccc1N1CCN(C2CCN(C3CCC(c4ccccc4)CC3)CC2)CC1 (centres undefined)	1.4	7.9	1.5	59.9*	46.2	/	29.4	/
Cc1ccc(Nc2ncnc(N)n2)cc1C	-8.6	-4.0	-16.4	5.6	-4.7	-23.7	/	/
O=C(Nc1ccc(Cl)c(Cl)c1)Nc1ccc(N2CCCC2)c(S(=O)(=O)Nc2ccccc2Cl)c1	7.4	8.6	95.2*	93.3*	60.5	16.5	95.1*	20.6
Cc1ccc(N(CC(=O)NC2CCCCCC2)S(=O)(=O)c2c(C)nn(C)c2C)cc1	-2.5	-14.5	11.6	-38.3	18.1	3.4	/	/
Cc1cc(N2CCN(c3ccc([N+](=O)[O-])c4cccnc34)CC2)c2ccccc2n1	21.5	-60.7	83.7*	94.5*	2.3	25.4	80.4*	55.5*
CCCOc1nc2c(c(=O)n(C)c(=O)n2C)n1C	-18.6	9.9	3.1	0.4	-2.5	-15.7	/	/
CCCN1CCN(C(=O)C2CCN(S(=O)(=O)c3ccc4c(c3)NC(=O)C(C)S4)CC2)CC1 (centres undefined)	11.6	12.2	-50.7	28.6	-12.4	-9.1	/	/
CCOC(=O)C(CC)/C(C)=N\NC(=O)c1ccccc1O (centres undefined)	-3.7	-15.6	93.5*	67.8*	41.1	-13.7	49.8*	76.8*
COc1cccc(C(=O)Nc2cc(OC)ccc2NC(=O)c2ccco2)c1	-4.4	-5.7	-7.6	2.0	-5.1	-3.4	/	/
CCOC(=O)c1sc2nc(CSc3ccccc3)nc(NCCN(C)C)c2c1C	1.1	0.8	-15.0	51.2*	9.0	15.8	15.8	/
COC(=O)c1c(NC(=S)NN2CCN(C)CC2)sc2c1CCC(C)C2 (centres undefined)	12.0	1.2	-28.9	91.1*	103.6*	11.5	35.6	/
COc1ccc(S(=O)(=O)N2CCc3ccccc32)cc1C(=O)NCC(c1ccco1)N1CCCC1 (centres undefined)	0.8	4.0	/	4.6	-27.5	-3.4	/	/
CCC(C)(C)C1CCC2(CC1)NC(=O)N(CC(=O)N1CCN(S(=O)(=O)c3cc(C)ccc3C)CC1)C2=O (centres undefined)	9.7	-8.4	-14.0	81.7*	7.4	8.7	37.0	88.6*
CCc1ccc(NC(=O)CSc2nc3ccccc3c(=O)n2CCCC(=O)N2CCCC2)cc1	14.6	-17.5	-11.3	51.7*	39.7	-3.8	48.9*	42.2*
